# Assay results taken from the supplement of paper PMC8728848.
# Only a selection was taken, and the strongest signals are over-represented in it overall.
# B1: Nictaba (Nicotiana tabacum), Q94EW1 (protein)
# chain: MQGQWIAARDLSITWVDNPQYWTWKTVDPNIEVAELRRVAWLDIYGKIETKNLIRKTSYAVYLVFKLTDNPRELERATASLRFVNEVAEGAGIEGTTVFISKKKKLPGELGRFPHLRSDGWLEIKLGEFFNNLGEDGEVEMRLMEINDKTWKSGIIVKGFDIRPN
# How the values were obtained:
# Experiment in all cases: glycan array binding signal (z-score within array); higher = stronger binding
# Conditions in all cases: glycan notation: IUPAC condensed, linker removed
# [1] = biological target: Fuc(a1-2)Gal(b1-3)[Fuc(a1-4)]GlcNAc(b1-3)[Gal(b1-4)GlcNAc(b1-6)]Gal(b1-4)Glc
# How it was run: (§1)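 Negative Z-scores can be read as non-binding. The Z-score is calculated within each array and then averaged across arrays of one protein sequence at different concentrations or buffers and across linkers. Arrays, 3228 in all, were curated from the Consortium for Functional Glycomics database and kept only where the protein sequence was available.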
# Fuc(a1-2)Gal(b1-4)Glc6S = biological target: Fuc(a1-2)Gal(b1-4)Glc6S
# How it was run: as §1
# [2] = biological target: Fuc(a1-2)Gal(b1-4)GlcNAc(b1-3)Gal(b1-4)GlcNAc(b1-2)Man(a1-3)[Fuc(a1-2)Gal(b1-4)GlcNAc(b1-3)Gal(b1-4)GlcNAc(b1-2)Man(a1-6)]Man(b1-4)GlcNAc(b1-4)GlcNAc
# How it was run: as §1
# [3] = biological target: Fuc(a1-2)Gal(b1-4)[Fuc(a1-3)]GlcNAc(b1-2)Man(a1-3)[Fuc(a1-2)Gal(b1-4)[Fuc(a1-3)]GlcNAc(b1-2)Man(a1-6)]Man(b1-4)GlcNAc(b1-4)[Fuc(a1-6)]GlcNAc
# How it was run: as §1
# [4] = biological target: Fuc(a1-2)Gal6S(b1-3)GlcNAc6S
# How it was run: as §1
# [5] = biological target: Fuc(a1-2)Gal6S(b1-4)Glc6S
# How it was run: as §1
# [6] = biological target: Fuc(a1-2)[Gal(a1-3)]Gal(b1-3)GlcNAc(b1-2)Man(a1-3)[Fuc(a1-2)[Gal(a1-3)]Gal(b1-3)GlcNAc(b1-2)Man(a1-6)]Man(b1-4)GlcNAc(b1-4)[Fuc(a1-6)]GlcNAc
# How it was run: as §1
# [7] = biological target: Fuc(a1-2)[Gal(a1-3)]Gal(b1-4)GlcNAc(b1-3)GalNAc
# How it was run: as §1
# [8] = biological target: Fuc(a1-2)[GalNAc(a1-3)]Gal(b1-4)[Fuc(a1-3)]GlcNAc
# How it was run: as §1
# [9] = biological target: Fuc(a1-3)[Gal(b1-4)]GlcNAc(b1-2)Man(a1-3)[Fuc(a1-3)[Gal(b1-4)]GlcNAc(b1-2)Man(a1-6)]Man(b1-4)GlcNAc(b1-4)GlcNAc
# How it was run: as §1
# [10] = biological target: Fuc(a1-3)[Gal(b1-4)]GlcNAc(b1-6)[Neu5Ac(a2-3)Gal(b1-3)]GalNAc
# How it was run: as §1
# Gal(a1-2)Gal = biological target: Gal(a1-2)Gal
# How it was run: as §1
# [11] = biological target: Gal(a1-3)Gal(b1-3)GlcNAc(b1-2)Man(a1-3)[Gal(a1-3)Gal(b1-3)GlcNAc(b1-2)Man(a1-6)]Man(b1-4)GlcNAc(b1-4)GlcNAc
# How it was run: as §1
# Gal(b1-3)Gal(b1-4)GlcNAc = biological target: Gal(b1-3)Gal(b1-4)GlcNAc
# How it was run: as §1
# [12] = biological target: Gal(b1-3)[Fuc(a1-4)]GlcNAc
# How it was run: as §1
# [13] = biological target: Gal(b1-3)[Neu5Ac(a2-6)]GlcNAc
# How it was run: as §1
# [14] = biological target: Gal(b1-3)[Neu5Ac(b2-6)]GlcNAc
# How it was run: as §1
# [15] = biological target: Gal(b1-4)GlcNAc(b1-2)Man(a1-3)[Gal(b1-4)GlcNAc(b1-2)Man(a1-6)]Man(b1-4)GlcNAc(b1-4)GlcNAc
# How it was run: as §1
# [16] = biological target: Gal(b1-4)GlcNAc(b1-2)Man(a1-3)[Gal(b1-4)GlcNAc(b1-2)Man(a1-6)]Man(b1-4)GlcNAc(b1-4)[Fuc(a1-6)]GlcNAc
# How it was run: as §1
# [17] = biological target: Gal(b1-4)GlcNAc(b1-2)Man(a1-3)[Man(a1-6)]Man(b1-4)GlcNAc(b1-4)GlcNAc
# How it was run: as §1
# Gal3S(b1-4)GlcNAc6S = biological target: Gal3S(b1-4)GlcNAc6S
# How it was run: as §1
# Gal3S4S(b1-4)GlcNAc = biological target: Gal3S4S(b1-4)GlcNAc
# How it was run: as §1
# [18] = biological target: GalNAc3S(b1-4)[Fuc(a1-3)]GlcNAc
# How it was run: as §1
# Glc(a1-6)Glc(a1-6)Glc = biological target: Glc(a1-6)Glc(a1-6)Glc
# How it was run: as §1
# [19] = biological target: GlcNAc(b1-2)[GlcNAc(b1-4)]Man(a1-3)[GlcNAc(b1-2)Man(a1-6)]Man(b1-4)GlcNAc(b1-4)GlcNAc
# How it was run: as §1
# [20] = biological target: GlcNAc(b1-3)Gal(b1-4)GlcNAc(b1-3)Gal(b1-4)GlcNAc(b1-3)GalNAc
# How it was run: as §1
# [21] = biological target: Man(a1-2)Man(a1-2)Man(a1-3)Man
# How it was run: as §1
# [22] = biological target: Man(a1-2)Man(a1-2)Man(a1-3)[Man(a1-2)Man(a1-3)[Man(a1-2)Man(a1-6)]Man(a1-6)]Man(b1-4)GlcNAc(b1-4)GlcNAc
# How it was run: as §1
# [23] = biological target: Man(a1-2)Man(a1-2)Man(a1-3)[Man(a1-2)Man(a1-6)[Man(a1-3)]Man(a1-6)]Man(b1-4)GlcNAc(b1-4)GlcNAc
# How it was run: as §1
# [24] = biological target: Man(a1-2)Man(a1-3)[Man(a1-3)[Man(a1-6)]Man(a1-6)]Man(b1-4)GlcNAc(b1-4)GlcNAc
# How it was run: as §1
binder,measurement,setting,value
B1,glycan array binding signal (z-score),[1],-0.29
same,glycan array binding signal (z-score),Fuc(a1-2)Gal(b1-4)Glc6S,-0.254
same,glycan array binding signal (z-score),[2],3.54
same,glycan array binding signal (z-score),[3],5.19
same,glycan array binding signal (z-score),[4],-0.381
same,glycan array binding signal (z-score),[5],-0.234
same,glycan array binding signal (z-score),[6],-0.187
same,glycan array binding signal (z-score),[7],-0.273
same,glycan array binding signal (z-score),[8],-0.307
same,glycan array binding signal (z-score),[9],5.57
same,glycan array binding signal (z-score),[10],-0.295
same,glycan array binding signal (z-score),Gal(a1-2)Gal,-0.289
same,glycan array binding signal (z-score),[11],-0.148
same,glycan array binding signal (z-score),Gal(b1-3)Gal(b1-4)GlcNAc,-0.321
same,glycan array binding signal (z-score),[12],-0.271
same,glycan array binding signal (z-score),[13],-0.332
same,glycan array binding signal (z-score),[14],-0.39
same,glycan array binding signal (z-score),[15],3.74
same,glycan array binding signal (z-score),[16],1.64
same,glycan array binding signal (z-score),[17],3.52
same,glycan array binding signal (z-score),Gal3S(b1-4)GlcNAc6S,-0.163
same,glycan array binding signal (z-score),Gal3S4S(b1-4)GlcNAc,-0.289
same,glycan array binding signal (z-score),[18],-0.387
same,glycan array binding signal (z-score),Glc(a1-6)Glc(a1-6)Glc,-0.295
same,glycan array binding signal (z-score),[19],-0.101
same,glycan array binding signal (z-score),[20],-0.388
same,glycan array binding signal (z-score),[21],-0.29
same,glycan array binding signal (z-score),[22],3.93
same,glycan array binding signal (z-score),[23],4
same,glycan array binding signal (z-score),[24],4.38
